Sampled rows, rich in hits. Any-hit rate of the full collection: about 1.4%.
MenB inh – M. tuberculosis MenB inhibitors, primary screen, biochemical, absorbance | 1,4-dihydroxy-2-naphthoyl-CoA synthase (Mycobacterium tuberculosis (strain ATCC 25618 / … | MenB enzyme assay, absorbance read-out | inhibition, % (test concentration not listed) | 100,000 compounds, 0.43% hits; in the data active means inhibition above about 21%, passing the limit was not always enough
Target sequence (P9WNP5 whole entry, looked up): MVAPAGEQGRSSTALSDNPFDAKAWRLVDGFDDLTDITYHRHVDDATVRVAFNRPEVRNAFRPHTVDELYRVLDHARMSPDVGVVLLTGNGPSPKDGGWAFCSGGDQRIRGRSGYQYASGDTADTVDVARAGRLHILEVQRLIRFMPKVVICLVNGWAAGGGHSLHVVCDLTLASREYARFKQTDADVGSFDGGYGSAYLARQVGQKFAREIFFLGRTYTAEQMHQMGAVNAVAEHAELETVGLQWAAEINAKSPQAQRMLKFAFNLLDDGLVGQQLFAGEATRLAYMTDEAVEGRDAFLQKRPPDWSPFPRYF
Polio RdRp inh – poliovirus RdRp elongation inhibitors, primary screen, biochemical, fluorescence polarization, total intensity | AID 588519, 2011 | Genome polyprotein (Poliovirus type 1 (strain Mahoney)), P03300 | % elongation, % (compound at 16.7 µg/mL) | 150,000 compounds, 0.66% hits | poliovirus polymerase elongation; active compounds read low; in the data active means % elongation below about 90%
MbtI inh – MbtI salicylate synthase inhibitors, primary screen, biochemical, fluorescence intensity; P9WFX0; purified MbtI enzyme, fluorescence intensity read-out; inhibition, % (no concentration beside the values); 100,000 compounds, 0.89% hits; in the data active means inhibition mostly above about 56%, no sharp cut-off; inactive means mostly below about 77%
Target sequence (P9WFX0 whole entry, looked up): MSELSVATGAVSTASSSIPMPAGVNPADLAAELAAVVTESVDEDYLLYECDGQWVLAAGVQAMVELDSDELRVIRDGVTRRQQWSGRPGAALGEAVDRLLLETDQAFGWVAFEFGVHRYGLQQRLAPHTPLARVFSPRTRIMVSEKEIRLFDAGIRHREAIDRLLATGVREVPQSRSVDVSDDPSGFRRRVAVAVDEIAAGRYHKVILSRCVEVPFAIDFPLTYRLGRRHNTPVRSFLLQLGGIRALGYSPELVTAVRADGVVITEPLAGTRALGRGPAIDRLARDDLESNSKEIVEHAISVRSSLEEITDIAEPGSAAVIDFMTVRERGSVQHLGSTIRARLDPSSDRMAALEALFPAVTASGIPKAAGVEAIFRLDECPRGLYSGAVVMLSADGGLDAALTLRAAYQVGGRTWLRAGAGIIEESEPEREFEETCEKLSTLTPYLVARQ
AID504770 – growth inhibition of E. coli YBA685, primary screen, V. cholerae RctB inhibitors; E. coli YBA685 rctB-dependent plasmid, OD600 growth, 3 h; active compounds read low; z-score (test concentration not listed); 130,000 compounds, 0.27% hits; in the data active means z-score below about -2, passing the limit was not always enough
Each line names hits and unclear results; the compound was inactive in the other large screens; ! = a repeat was not active.

CCCc1cc2ccccc2o1	MenB inh 32
COC(=O)Cc1c(-c2ccccc2)c2cc(Br)ccc2[nH]c1=O	none (no result: MenB inh, Polio RdRp inh, MbtI inh)
COc1ccccc1/C=C1/SC(=S)NC1=O	none (no result: MenB inh)
O=C(O)COCC(=O)Nc1ccc2c(c1)OCCCO2	none
O=C(/C=c1/[nH]c(=O)/c(=C/c2cccc(C(F)(F)F)c2)s1)c1ccco1	none
S=c1[nH]ccn1CCc1ccccc1	none (no result: MbtI inh)
Cc1nc2cc(NC(=O)c3ccc(Br)s3)ccc2s1	none (no result: MenB inh, Polio RdRp inh, MbtI inh)
CC1(C)CC(NC(=O)CCc2ccccc2)CC(C)(C)N1	MenB inh 39
N#CCn1cc(/C=C2\C(=O)NC(=O)N(c3cccc(F)c3)C2=O)c2ccccc21	MbtI inh 74
Cn1c(=O)c2c(ncn2CCCCn2cnc3c2c(=O)n(C)c(=O)n3C)n(C)c1=O	none
O=C(O)CCCC(=O)Nc1ccc(C(=O)N2CCCCC2)cc1	MenB inh 33
COc1ccc(-c2noc(-c3ccc(NC4CCCC4)c([N+](=O)[O-])c3)n2)cc1OC	Polio RdRp inh 79.0 (no result: MenB inh, MbtI inh, AID504770)
CCOC(=O)/C(C#N)=C1\CC2CCC1(C)C2(C)C (centres undefined)	MbtI inh 84
COc1cc(/C=C/C(=O)Nc2ccc(-c3nnc4n3CCCCC4)cc2)ccc1OCC#N	none
Cc1ccc(NC(=S)C(C#N)C(N)=O)cc1Cl (centres undefined)	MbtI inh 74.3
O=C(O)CN1CCCCC1	MenB inh 30.9
COc1ccc2c(c1)Cc1sc(NC(=O)c3cccc(C)c3)nc1-2	Polio RdRp inh 56 (no result: MenB inh, MbtI inh, AID504770)
O=C(Nc1ccc(Cl)cc1)C(NS(=O)(=O)c1cccs1)c1ccccc1 (centres undefined)	none (no result: MenB inh, MbtI inh, AID504770)
CC(=O)Nc1ccc(C2=N/C(=C/c3cc(Br)cs3)C(=O)O2)cc1	none (no result: MenB inh, Polio RdRp inh, MbtI inh)
NS(=O)(=O)c1ccc(CNC(=O)CNC(=O)Cc2ccccc2)cc1	none
COc1ccccc1OCCn1cc(/C=C2/SC(=S)NC2=O)c2ccccc21	MbtI inh 59.5
Cc1c(C(=O)NCc2ccccc2Cl)sc2nc(-c3ccc(F)cc3)cn12	none (no result: MenB inh, MbtI inh, AID504770)
O=C(COC(=O)c1ccc2c(c1)NC(=O)CS2)NCc1cccs1	Polio RdRp inh 11
CCc1nc2ccc(NC(C)=O)cc2c(=O)n1Cc1ccccc1	none
S=C(NCCc1ccccc1)c1ccccc1	none
Cc1cccc(C)c1Nc1nn2c(=O)c3ccccc3nc2s1	Polio RdRp inh 88.0
O=c1[nH]nc(Sc2ncn[nH]2)c(=O)[nH]1	none
COc1ccc(CCN2CC(=O)N3CCCC(C4=CC(=O)C=CC4=O)=C3C2=O)cc1OC	MbtI inh 98.8
CCOC(=O)c1cnc2c(C(F)(F)F)cccc2c1N1CCOCC1	none
CCOC(=O)c1c(NC(=S)Nc2cc(C)nn2-c2ccccc2)sc(C)c1C	none
O=C(CSc1nc2ccccc2c(=O)[nH]1)c1ccc(O)cc1O	MbtI inh 82
CCCOc1ccc(Cc2nc(N)c(NC(C)=O)c(=O)[nH]2)cc1	none (no result: MbtI inh)
CCOC(=O)c1c(N)sc2ccccc12	none (no result: MenB inh, Polio RdRp inh, MbtI inh)
Cc1cc(NS(=O)(=O)c2ccc(N3C(=O)C4C5C=CC(C5)C4C3=O)cc2)nc(C)n1 (centres undefined)	none
CCOC(=O)Oc1cc2oc(=O)sc2cc1Cl	none
COc1ccc(NC(=O)c2cc3ccc(O)cc3oc2=Nc2ccc(C(=O)O)cc2)cc1	none
CCOC(=O)c1c(-c2ccccc2)csc1NC(=O)c1cc(-c2cccc(OC)c2)on1	Polio RdRp inh 71.0 (no result: MenB inh, MbtI inh, AID504770)
S=c1[nH]nc(Nc2ccccc2)n1-c1ccccc1	MbtI inh 58
Cc1ccc(S(=O)(=O)NC(=O)c2ccc(Cl)nc2Cl)cc1	Polio RdRp inh 62 (no result: MenB inh)
CCOC(=O)c1c(C)n(C)c2ccc(OCC)cc12	none (no result: MbtI inh)
c1ccc(CN2CCN(Cc3ccc4c(c3)OCCO4)CC2)cc1	none
CCN(CC)C(=O)c1sc(NC(=S)N(C)Cc2cn(CC)nc2C)c(C(=O)OC)c1C	none
Cc1cc(C)c2c(-n3cccc3)n[nH]c2n1	none (no result: MenB inh, Polio RdRp inh, MbtI inh)
COC(=O)c1ccc2c(=O)[nH]c(COC(=O)c3cccnc3Nc3ccccc3OC)nc2c1	AID504770 -4
N#CCCn1cc(Cl)c(=O)c(Cl)c1	none
CCOC(=O)c1c(NC(=O)COc2ccc(C(C)(C)C)cc2)sc2c1CCCC2	none (no result: MenB inh, MbtI inh, AID504770)
Cc1nnc(NCc2ccco2)s1	none
COc1cc(C=C(C#N)C#N)ccc1O	MbtI inh 59
CCC(C)NC(=S)Nc1ccccc1 (centres undefined)	MenB inh 30
CCCC(=O)c1ccc2[s+]c3ccccc3[n+](CCCN(C)C)c2c1	Polio RdRp inh 89.0 (no result: MbtI inh)
CC1(C)Cc2ccccc2C2=NNC(=O)C2=N1	Polio RdRp inh 84
CC(c1ccccc1)n1c(=S)[nH]c2ccccc21 (centres undefined)	MbtI inh 89.1
O=C(CSc1nnc2ccccn12)Nc1cc(C(=O)O)cc(C(=O)O)c1	none
CCOc1ccc(-n2c(SCC(=O)NC3CCCC3)nnc2-c2ccoc2C)cc1	MenB inh 36
N#Cc1cccc(NC(=O)C2CCN(c3nc(-c4ccc(Cl)cc4)no3)CC2)c1	none (no result: MenB inh, MbtI inh, AID504770)
CN(C)c1ccc(NC(=S)N=P(c2ccncc2)(N(C)C)N(C)C)cc1	MbtI inh 81
COc1ccccc1CNS(=O)(=O)c1c(C)nc2sc(C)cn2c1=O	none (no result: MenB inh, MbtI inh, AID504770)
CCN1C(=O)N(c2ccccc2)P(=S)(N2CCCC2)c2cc3c(cc21)OCCO3 (centres undefined)	Polio RdRp inh 87.0, MbtI inh 89.8
Brc1cccc(Oc2ncnc3sccc23)c1	none (no result: MenB inh)
Cc1cccc(N2CCN(S(=O)(=O)c3csc(C(N)=O)c3)CC2)c1C	none (no result: MenB inh, MbtI inh, AID504770)
Cc1ccc(N(CC(=O)N2CCN(c3ccccc3)CC2)S(=O)(=O)c2c(C)n[nH]c2C)cc1	none
CC1=C(/C=C/C(C)=C/C=C/C(C)=C\C(=O)O)C(C)(C)CCC1	MenB inh 50!
N#Cc1sccc1CSc1ccc(Cl)cc1	none (no result: MenB inh, Polio RdRp inh, MbtI inh)
Cc1ccc(CCNC(=O)c2cnc3c(-c4ccc(F)cc4)c(C)nn3c2C)cc1	Polio RdRp inh 76 (no result: MenB inh, MbtI inh, AID504770)
COc1ccc(N2C(=O)Cc3ccccc3C2=O)cc1	none (no result: MenB inh, Polio RdRp inh, MbtI inh)
Cn1c(=S)[nH]c2ccccc21	MbtI inh 101.4
COc1ccc(CN2C(=O)C=CC2=O)cc1	none (no result: MenB inh, Polio RdRp inh, MbtI inh)
NC(=O)c1ccsc1NC(=O)Cc1ccc(S(=O)(=O)N2CCOCC2)s1	AID504770 -5.4
CN1CCN(C(=O)c2cc3ccccc3nc2Cl)CC1	none (no result: MenB inh, Polio RdRp inh, MbtI inh)
O=C(NCC(O)c1ccccc1)Nc1ccccc1 (centres undefined)	none
CC(C)NCC(O)COc1cccc2ccccc12 (centres undefined)	Polio RdRp inh 100!
COc1ccc2c(c1)Cc1sc(NC(=O)c3ccc(OC)c(Br)c3)nc1-2	Polio RdRp inh 87
CCOc1ccc(CCNC(=O)c2cnc3sc(N4CCCC4)nn3c2=O)cc1	Polio RdRp inh 5.0 (no result: MenB inh, MbtI inh, AID504770)
CCOC(=O)N1CCN(C(=O)CCc2nc3ccccc3[nH]2)CC1	none (no result: MenB inh, Polio RdRp inh, MbtI inh)
Cc1ccc(C(c2c(O)[nH]c(=S)[nH]c2=O)N2CCC(C)CC2)cc1 (centres undefined)	MbtI inh 66
CC12CC(C)(C)C(C#N)(C(N)=C1C#N)C(=C(C#N)C#N)N2 (centres undefined)	Polio RdRp inh 83.0
O=C1CC(Sc2ccccc2)C(=O)N1c1ccccc1 (centres undefined)	MbtI inh 64
O=c1c(=NNc2ccccc2)c(=O)c2ccccc12	none
O=C(Nc1ccccc1C(F)(F)F)c1cc2ccccn2n1	none (no result: MenB inh, MbtI inh, AID504770)
CCNC(=O)c1ccc2c(c1)sc1nc(-c3ccc(CC)cc3)cn12	none
CC(C)C(c1nnnn1Cc1ccccc1)N1CCN(c2ccccc2)CC1 (centres undefined)	MenB inh 32

From PubChem BioAssay
